According to PubChem BioAssay (EPA / NIEHS):
Where “and” joins values, the source holds several entries; their conditions need not be identical. Equal entries are not always repeated. Where a structure was tested more than once in an assay, its records may differ in their call. Calls of active or inactive are those of the source. The calls were made as follows: active = hit-call score of the fitted dose curve at least 0.9, where 1 is the maximum; inactive = score below 0.9.

Legend:
[1] = read-out: Urokinase-type plasminogen activator receptor (uPAR), PLAUR (gene 5329); assay: BSK_4H_uPAR: BioMAP Diversity Plus: 4H Assay for Urokinase-type plasminogen activator receptor (uPAR) Biomarker Activity (AID 2283030); conditions: primary human endothelial cells (HUVEC); actives raise or lower the signal
How it was run: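 Primary human umbilical vein endothelial cells were exposed to chemical for 24 h before cell-surface uPAR was quantified by ELISA. Activity was fitted bidirectionally against the DMSO negative control baseline.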

[2] = read-out: Vascular endothelial growth factor receptor 2 (Homo sapiens) (UniProt P35968); assay: BSK_4H_VEGFRII: BioMAP Diversity Plus: 4H Assay for Vascular endothelial growth factor receptor 2 (VEGFR2) Biomarker Activity (AID 2283031); conditions: primary human endothelial cells (HUVEC); actives raise or lower the signal;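 as to AC50: cell-surface VEGFR2 protein level quantified by ELISA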
How it was run: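 Primary human umbilical vein endothelial cells in the BioMAP 4H system were dosed with test chemical, and 24 h later VEGFRII was measured by ELISA. Activity was fitted bidirectionally against DMSO as negative control and baseline.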

[3] = read-out: Human Leukocyte Antigen - DR isotype (HLADR), HLA-DRA (gene 3122); assay: BSK_BE3C_HLADR: BioMAP Diversity Plus: BE3C Assay for Human Leukocyte Antigen - DR isotype (HLADR) Biomarker Activity (AID 2283032); conditions: primary human bronchial epithelial cells; actives raise or lower the signal
How it was run: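 Human primary bronchial epithelial cells in the BE3C system were exposed to chemicals for 24 h, after which HLA-DR levels were quantified by ELISA. Activity was fitted bidirectionally, gain or loss of signal, against DMSO as negative control and baseline.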

[4] = read-out: Vascular cell adhesion molecule 1 (VCAM1), VCAM1 (gene 7412); assay: BSK_4H_VCAM1: BioMAP Diversity Plus: 4H Assay for Vascular cell adhesion molecule 1 (VCAM1) Biomarker Activity (AID 2283033); conditions: primary human endothelial cells (HUVEC); actives raise or lower the signal
How it was run: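 Primary human umbilical vein endothelial cells were exposed to chemicals for 24 h, after which VCAM-1 was quantified by ELISA. Responses were fitted bidirectionally against DMSO as negative control and activity baseline.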

[5] = read-out: Interferon-gamma inducible Protein 10 (IP10), CXCL10 (gene 3627); assay: BSK_BE3C_IP10: BioMAP Diversity Plus: BE3C Assay for Interferon-gamma inducible Protein 10 (IP10) Biomarker Activity (AID 2283034); conditions: primary human bronchial epithelial cells; actives raise or lower the signal
How it was run: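 Human primary bronchial epithelial cells were exposed to chemicals for 24 hours, after which IP-10 levels were measured by ELISA. Data were fitted bidirectionally against DMSO, which served as the negative control and activity baseline.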

[6] = read-out: Monokine induced gamma interferon (MIG), CXCL9 (gene 4283); assay: BSK_BE3C_MIG: BioMAP Diversity Plus: BE3C Assay for Monokine induced gamma interferon (MIG) Biomarker Activity (AID 2283035); conditions: primary human bronchial epithelial cells; actives raise or lower the signal
How it was run: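 ELISA read-out of MIG in human lung bronchial epithelial primary cultures, 24 h post-dosing. Bidirectional curve fit vs DMSO baseline.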

[7] = read-out: Plasminogen activator inhibitor-1 (PAI1), SERPINE1 (gene 5054); assay: BSK_BE3C_PAI1: BioMAP Diversity Plus: BE3C Assay for Plasminogen activator inhibitor-1 (PAI1) Biomarker Activity (AID 2283037); conditions: primary human bronchial epithelial cells; actives raise or lower the signal
How it was run: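 Human primary bronchial epithelial cells were exposed to chemical for 24 h, then PAI-1 was quantified by ELISA. Activity was fitted bidirectionally relative to the DMSO negative control baseline.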

[8] = read-out: urokinase plasminogen activator (uPA), PLAU (gene 5328); assay: BSK_BE3C_uPA: BioMAP Diversity Plus: BE3C Assay for urokinase plasminogen activator (uPA) Biomarker Activity (AID 2283038); conditions: primary human bronchial epithelial cells; actives raise or lower the signal
How it was run: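 Human primary bronchial epithelial cells were exposed to chemical for 24 h, then uPA levels were measured by ELISA. Responses were fitted bidirectionally against DMSO as negative control and baseline. Parallel SRB staining of total protein gauged overt cytotoxicity.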

[9] = read-out: Urokinase-type plasminogen activator receptor (uPAR), PLAUR (gene 5329); assay: BSK_BE3C_uPAR: BioMAP Diversity Plus: BE3C Assay for Urokinase-type plasminogen activator receptor (uPAR) Biomarker Activity (AID 2283039); conditions: primary human bronchial epithelial cells; actives raise or lower the signal
How it was run: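 Primary human bronchial epithelial cells were dosed with chemical and harvested 24 h later; uPAR was quantified by ELISA. Activity was fitted bidirectionally against DMSO as negative control and baseline.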

[10] = read-out: Interleukin-6 (IL6), IL6 (gene 3569); assay: BSK_CASM3C_IL6: BioMAP Diversity Plus: CASM3C Assay for Interleukin-6 (IL6) Biomarker Activity for (AID 2283040); conditions: primary human coronary artery smooth muscle cells; actives raise or lower the signal
[11] = read-out: Tissue plasminogen activator (tPA), PLAT (gene 5327); assay: BSK_BE3C_tPA: BioMAP Diversity Plus: BE3C Assay for Tissue plasminogen activator (tPA) Biomarker Activity (AID 2283041); conditions: primary human bronchial epithelial cells; actives raise or lower the signal
How it was run: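 Human primary bronchial epithelial cells were dosed with chemical and tPA biomarker levels measured by ELISA 24 hours later. Activity was fitted bidirectionally against DMSO as negative control and baseline.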

[12] = read-out: Interleukin-8 (IL8), CXCL8 (gene 3576); assay: BSK_CASM3C_IL8: BioMAP Diversity Plus: CASM3C Assay for Interleukin-8 (IL8) Biomarker Activity (AID 2283042); conditions: primary human coronary artery smooth muscle cells; actives raise or lower the signal;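 also: IL-8 protein level quantified by ELISA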
[13] = read-out: Human Leukocyte Antigen - DR isotype (HLADR), HLA-DRA (gene 3122); assay: BSK_CASM3C_HLADR: BioMAP Diversity Plus: CASM3C Assay for Human Leukocyte Antigen - DR isotype (HLADR) Biomarker Activity (AID 2283043); conditions: primary human coronary artery smooth muscle cells; actives raise or lower the signal;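 also: cell-surface HLA-DR protein level quantified by ELISA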
[14] = read-out: Macrophage colony-stimulating factor (MCSF), CSF1 (gene 1435); assay: BSK_CASM3C_MCSF: BioMAP Diversity Plus: CASM3C Assay for Macrophage colony-stimulating factor (MCSF) Biomarker Activity (AID 2283044); conditions: primary human coronary artery smooth muscle cells; actives raise or lower the signal;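 also: M-CSF protein amount quantified by ELISA after 24 h exposure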
[15] = read-out: Low-density lipoprotein receptor (LDLR), LDLR (gene 3949); assay: BSK_CASM3C_LDLR: BioMAP Diversity Plus: CASM3C Assay for Low-density lipoprotein receptor (LDLR) Biomarker Activity (AID 2283045); conditions: primary human coronary artery smooth muscle cells; actives raise or lower the signal;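 also: LDLR protein level on the cell surface quantified by ELISA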
[16] = read-out: Monocyte Chemoattractant Protein-1 (MCP1), CCL2 (gene 6347); assay: BSK_CASM3C_MCP1: BioMAP Diversity Plus: CASM3C Assay for Monocyte Chemoattractant Protein-1 (MCP1) Biomarker Activity (AID 2283046); conditions: primary human coronary artery smooth muscle cells; actives raise or lower the signal;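 also: MCP-1 level quantified by ELISA 24 h after dosing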
[17] = BSK_CASM3C_Proliferation: Cell Proliferation Assessment in the BioMAP Diversity Plus: CASM3C Assay (AID 2283047); conditions: primary human coronary artery smooth muscle cells;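 also: sulforhodamine B total protein stain as relative cell number at 560 nm; sub-confluent cells exposed 48 h before staining; fitted both ways against DMSO so gain or loss of cell number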
[18] = read-out: Monokine induced gamma interferon (MIG), CXCL9 (gene 4283); assay: BSK_CASM3C_MIG: BioMAP Diversity Plus: CASM3C Assay for Monokine induced gamma interferon (MIG) Biomarker Activity (AID 2283048); conditions: primary human coronary artery smooth muscle cells; actives raise or lower the signal
[19] = read-out: serum amyloid A (SAA), SAA1 (gene 6288); assay: BSK_CASM3C_SAA: BioMAP Diversity Plus: CASM3C Assay for serum amyloid A (SAA) Biomarker Activity (AID 2283049); conditions: primary human coronary artery smooth muscle cells; actives raise or lower the signal;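 also: SAA protein level quantified by ELISA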

Measured: AC50

OCCCC(F)(F)C(F)(F)C(F)(F)F
inactive: [1] | [2] | [3] | [4] | [5] | [6] | [7] | [8] | [9] | [10] | [11] | [12] | [13] | [14] | [15] | [16] | [17] | [18] | [19]

O=C(O)C(F)(F)C(F)(F)C(F)(F)C(F)(F)C(F)(F)C(F)(F)C(F)(F)C(F)(F)C(F)(F)C(F)(F)C(F)(F)C(F)(F)F
active: [2] 22 µM and 11.1 µM | [4] 3.66 µM and 1.18 µM | [13] 16.1 µM | [19] 2.34 µM and 3.54 µM
inactive: [1] | [3] | [5] | [6] | [7] | [8] | [9] | [10] | [11] | [12] | [13] | [14] | [15] | [16] | [17] | [18]

C=C(C)C(=O)OCC(F)(F)C(F)(F)C(F)(F)C(F)(F)C(F)(F)C(F)(F)C(F)(F)F
inactive: [1] | [2] | [3] | [4] | [5] | [6] | [7] | [8] | [9] | [10] | [11] | [12] | [13] | [14] | [15] | [16] | [17] | [18] | [19]

OCCCC(F)(F)C(F)(F)C(F)(F)C(F)(F)C(F)(F)C(F)(F)C(F)(F)F
active: [1] 51.2 µM and 47.3 µM | [2] 44.6 µM and 45.4 µM | [3] 50.4 µM and 45.9 µM | [4] 46.4 µM and 48.6 µM | [5] 47.6 µM and 46.4 µM | [6] 49.6 µM and 55.7 µM | [7] 47.1 µM and 30 µM | [8] 46.5 µM and 47.5 µM | [9] 52.4 µM and 47.2 µM | [10] 42.1 µM and 48.2 µM | [11] 35.7 µM and 30 µM | [12] 49 µM | [13] 23.3 µM and 49 µM | [14] 22.1 µM and 43.6 µM | [15] 43.7 µM and 45.9 µM | [16] 38.3 µM and 28.9 µM | [17] 18.4 µM and 20.3 µM | [18] 41.7 µM and 41.9 µM | [19] 37.6 µM and 22.7 µM
inactive: [12]

CCCCCCCCC(F)(F)C(F)(F)C(F)(F)C(F)(F)C(F)(F)C(F)(F)F
inactive: [1] | [2] | [3] | [4] | [5] | [6] | [7] | [8] | [9] | [10] | [11] | [12] | [13] | [14] | [15] | [16] | [17] | [18] | [19]
